# Compounds with a hit are over-represented: about 19% of the library has one in this group of screens.
# Pf growth 96h: P. falciparum growth inhibition at 96 hour, primary screen for plastid delayed-death inhibitors | P. falciparum luciferase reporter growth, 96 h | 320,000 compounds, 6.9% hits | AID 504834 | Potency, µM (series often up to 28.7 µM), inactives show top-dose activity change, negative = inhibition, usual class: inhibitors; also: potency is read from the fitted curve at half-maximal effect; % is scaled to controls: 0 for no effect and ±100 for the full control effect
#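 P. falciparum expressing integrated firefly luciferase grown in erythrocytes (2% hematocrit, 0.05% parasitemia final) with compounds for 96 hours at 37 C, 5% CO2. Growth inhibition read as loss of luminescence after adding luciferase detection reagent.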
# CHX counter: affects cycloheximide protein synthesis inhibition readout, counter-screen | cell reporter, cycloheximide protein synthesis inhibition counterscreen | max response, % | 300,000 compounds, 12% hits | AID 2314; in the data active = max response mostly above about 13%, no sharp cut-off; inactive = mostly below about 14%; also: read at 38.3 µM for the half of the compounds with a filed dose; 0% is about no effect
# AMA1 RON2 block: inhibitors of Plasmodium falciparum AMA1-RON2 interaction; AlphaScreen AMA1-biotinylated RON2 peptide binding; Potency, µM (doses to about 58.2 µM), inactives show at the highest dose activity change, negative = inhibition, actives largely listed as inhibitors; 360,000 compounds, 0.2% hits; AID 720542;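 also: potency is read from the fitted curve at half-maximal effect; 0% = vehicle wells and -100% = peptide control; nearly all actives have a fitted effect of over 45% in size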
#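 AMA1 (3D7) with his tag at 25 nM final met compounds first, then biotinylated RON2 peptide at 25 nM; detection used donor plus acceptor beads, 10 µg/mL apiece, read by AlphaScreen after 30 min at room temperature.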
# SARS PLpro yeast: blocks SARS-CoV papain-like protease in a yeast assay; S. cerevisiae expressing SARS-CoV PLpro, growth rescue; Potency, µM (series often up to 32.9 µM), inactives show at the top dose activity, positive = growth rescue, actives largely listed as activators; 330,000 compounds, 0.19% hits; calls by dose curve; also: potency is read from the fitted curve at half-maximal effect; 0% is about no effect; nearly all actives have a fitted effect of over 55% in size
# Shiga inhibitor: inhibitors of Shiga toxin in Vero cells. Vero cells, Shiga toxin protein synthesis inhibition reporter. inhibition, % at 38.7 µM. AID 2315. 290,000 compounds, 9.2% hits; in the data active = inhibition mostly above about 28%, no sharp cut-off; inactive = mostly below about 43%; also: 0% is about no effect
# Pf growth 48h: inhibits P. falciparum growth in the first generation, 48 h; P. falciparum luciferase growth in erythrocytes, 48 h; AID 504832; 310,000 compounds, 5.9% hits; Potency, µM (highest dose often 28.7 µM), for inactives: at the top dose activity change, negative = inhibition, hits mostly inhibitors; also: potency is read from the fitted curve at half-maximal effect; % is scaled to controls: 0 for no effect and ±100 for the full control effect
#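 Compounds are pin-transferred into medium, infected erythrocytes (2% hematocrit, 0.1% parasitemia final) are added, and plates sit one parasite generation at 37 C in 5% CO2. Detection reagent is then added and luminescence measured.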
# Starred values were filed as active, the others as inactive; ? = inconclusive; · = no result shown; [ ] = remark or other dose. Unless noted, calls follow the shape of the dose curve; as a rule, active = well fitted curve in the direction sought with a large enough effect; inconclusive = small, poorly fitted or top-dose-only effect, or another doubt; inactive = no such curve, though single readings can be large; an effect the other way counts as inactive or inconclusive.
SMILES,Pf growth 96h,CHX counter,AMA1 RON2 block,SARS PLpro yeast,Shiga inhibitor,Pf growth 48h
CCOc1ccc(S(=O)(=O)/N=C(\N)c2ccccc2)cc1,23.3%,-1.8,13.7%,-1.9%,17.2,-3.9%
COc1ccc(NC(=O)CSCC(=O)N(C)CC(=O)Nc2cccc3ccccc23)cc1,1.7%,·,0.8%,-3.6%,·,7.5%
O=S(=O)(NCC1COc2ccccc2O1)c1ccc2ccccc2c1 (stereo not drawn),12.0%,0.3,-3.1%,7.6%,-14.1,-15.9%
Oc1c(C=Nc2cccc3cccnc23)sc2ccccc12,·,31.1,·,?,81.5,?
COc1ccc(-c2cn3cc(C)ccc3n2)cc1F,?,15.6*,-2.2%,-1.9%,15.3,61.7%
CCc1ccc(C(=O)Nc2nc(C)cs2)s1,24.3%,40.8*,0.3%,1.3%,35.6*,24.1%
COc1cccc(CNc2nc3cc(-c4ccsc4)sc3c(=O)n2C)c1OC,·,·,-13.7%,·,·,·
CN(C)c1ccc(NC(=O)CC2NCCNC2=O)cc1 (stereo not drawn),0.208µM*,-2.9,4.3%,·,17.8,12.2%
CCOC(=O)c1cnc(-n2nc(C)cc2C)nc1N(C)C,·,18.4*,45.8%,-7.8%,47.7*,?
Nc1ccc(-c2nc3ccc(-c4nc5ccccc5o4)cc3[nH]2)cc1,24.2%,28.2*,0.0%,-9.6%,38.7,9.28µM*
c1ccc(CCNc2ncnc3sccc23)nc1,239.2%,35.1*,45.2%,-15.2%,73.0*,123.6%
COc1ccccc1C1C(C(=O)c2ccco2)=C(O)C(=O)N1c1cc(C)on1 (stereo not drawn),9.3%,-1.5,13.8%,3.8%,-9.6,-4.0%
COc1cccc(COc2cc3ccccc3nc2C)c1,69.4%,16.6*,1.6%,-0.2%,57.8*,53.9%
Cc1cccc(N(CC(=O)NC2CCCCC2)C(=O)c2csnn2)c1,40.7%,-2.8,-10.7%,-1.6%,1.7,10.3%
O=C(Nc1ccccc1C(=O)N1CCOCC1)c1cccnc1,·,5.4,0.0%,-4.0%,0.2,17.2%
CC(C)Cc1cc(C(=O)Nc2cccc(O)c2)no1,214.3%,9.8,16.9%,-1.8%,13.2,1.3%
Cc1c(NS(=O)(=O)c2cccs2)cccc1-c1nc2cccnc2s1,0.0%,23.9*,-4.5%,3.7%,22.3,6.2%
O=S(=O)(Nc1cc(Br)cc2cccnc12)c1ccccc1,·,-5.0,·,·,-12.2,·
CC(C)COC(=O)N(C)C[C@@H]1OCc2cnnn2CCCC(=O)N([C@@H](C)CO)C[C@H]1C,·,·,6.9%,·,·,·
CCOc1ccc(C(C)=O)cc1CN1C(=O)NC2(CCCCCC2)C1=O,4.65µM*,-3.6,11.6%,1.7%,-2.7,2.33µM*
O=C(c1cn(-c2ccccc2)nc1-c1cccnc1)N1CCN(S(=O)(=O)c2ccc(Cl)cc2)CC1,·,·,-7.3%,·,·,·
O=C1NC2(CCCCC2)C(=O)N1/N=C/c1ccccc1Br,22.9%,22.9*,-14.4%,2.9%,37.1,3.29µM*
COc1ccccc1NC(=O)c1cc(Cl)ccc1NC(=O)c1ccco1,?,-1.6,28.8%,-1.7%,12.0,?
CC(C)c1ccc(NC(=O)c2cccnc2)cc1,7.38µM*,22.5*,-1.0%,-3.7%,73.6,125.4%
COCCN(C(=O)Cc1cccs1)c1nnc(-c2cccnc2)s1,69.1%,1.7,16.4%,-2.9%,0.7,15.7%
SMILES,Pf growth 96h,CHX counter,AMA1 RON2 block,SARS PLpro yeast,Shiga inhibitor,Pf growth 48h
O=S(=O)(c1ccc(Cl)cc1)N1CCN(C(=S)NCC2CCCO2)CC1 (stereo not drawn),-10.2%,0.3,-11.1%,-0.9%,-4.7,0.928µM*
O=C(O)CCn1nnc2ccccc21,21.6%,6.5,-1.0%,0.2%,6.1,24.3%
Cc1ccnc(NC(=O)/C=C/c2ccccc2[N+](=O)[O-])c1,-26.6%,34.1*,·,-0.8%,72.6*,39.0%
CCOC(=O)c1sc(NC(=O)Cc2ccc(C)cc2)nc1C,14.5%,13.8,-10.7%,-1.6%,21.5,-1.9%
O=C(Nc1ccc(N2CCN(C(=O)c3ccc(Cl)cc3)CC2)cc1)c1ccc2c(c1)OCCO2,?,-1.8,-16.6%,5.2%,-4.4,·
CCc1nc(N2CCN(C(C)=O)CC2)c(C#N)c2c1COC(C)(C)C2,?,1.3,-6.3%,-0.1%,-5.3,-21.4%
CCC(=O)NCCc1nc2cc(NC(=O)c3ccc(F)cc3)ccc2n1C,203.9%,43.3*,-0.3%,-0.5%,89.0*,-19.5%[0.00184 µM]
CC1CCCCN1CC(O)COCCC12CC3CC(CC(C3)C1)C2 (stereo not drawn),8.28µM*,-4.8,5.3%,-4.6%,2.6,?
COc1ccc(OC)c(Nc2nc(-c3sc(N)nc3C)cs2)c1,·,-2.7,27.3%,-2.0%,-7.6,14.7µM*
CC(C)Cc1nc(N2CCCCC2)c(C#N)c2c1CCC2,10.4µM*,0.5,33.8%,-2.0%,0.2,40.0%
COC(=O)c1sc(-c2ccccc2)cc1NC(=O)C1CC1,28.1%,7.5,8.0%,2.3%,18.4,?
O=C(/C=C/c1cccs1)NC1CC1,45.1%,18.5*,-0.6%,-0.4%,19.2,24.8%
Cn1cc([N+](=O)[O-])c(C(=O)Nc2nc(-c3ccc(Cl)cc3)cs2)n1,0.0%,17.2*,-4.8%,-4.9%,-40.7,41.0%
O=C(Cc1ccc(-n2c(=O)c3ccccc3n(Cc3ccccc3F)c2=O)cc1)NCC1CCCO1 (stereo not drawn),4.65µM*,-1.9,9.5%,7.1%,-11.1,-14.8%
Cc1ccc(-n2nc(C)c3c2OC(N)=C(C#N)C3c2ccco2)cc1 (stereo not drawn),46.9%,21.7*,?,-0.9%,74.7*,-20.7%
CCOC(=O)C(=O)/C(=C\N(C)C)c1onc(-c2c(F)cccc2Cl)c1C(=O)OC,4.0%,0.8,4.7%,6.0%,-3.5,22.8%
Oc1ccc(F)c2cccnc12,14.7µM*,-1.4,66.7%,0.1%,1.9,?
Cc1c(C(=O)N2CCCCC2)sc(NC(=O)C2CC2)c1C#N,·,3.2,-5.4%,-1.7%,2.1,-5.3%
CC(=O)c1ccc(-c2nc3ccccc3n2C)o1,122.4%,36.4*,-0.4%,-8.8%,56.5*,99.4%
